Assay results published in PubChem BioAssay (EPA / NIEHS).
Records with an inconclusive call do not appear. Active and inactive are the calls of the source. How the source made its calls, unless noted: active means hit-call score of the fitted dose curve at least 0.9, where 1 is the maximum; inactive means score below 0.9.

How the values were obtained:
[1] = target: Nuclear respiratory factor 1 (Homo sapiens) (UniProt Q16656); assay: ATG_NRF1_CIS: Attagene CIS-FACTORIAL HepG2 Assay for human Nuclear Respiratory Factor 1 (NRF1) Orphan Gene (AID 2282987); conditions: HepG2 NRF1 cis-element reporter, Attagene multiplex; actives raise or lower the signal
Summary of the method: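 Multiplexed cis-reporter assay, HepG2 cells, 24 h treatment. Total RNA → oligo(dT) RT → PCR with reporter-specific primers → 6-FAM primer extension → HpaI cut → CE. Bidirectional fit vs DMSO.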

[2] = ATG_NFI_CIS: Attagene CIS-FACTORIAL HepG2 Assay for human Nuclear Factor I (NFI) (AID 2282989); conditions: HepG2 cis-regulatory reporter, NFI response element transcription; actives raise or lower the signal
Summary of the method: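 HepG2, transient MRTU, 24 h exposure; RNA→cDNA→PCR→FAM label→HpaI→CE fluorescence. Bidirectional fit, DMSO = baseline.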

[3] = target: Myc proto-oncogene protein (Homo sapiens) (UniProt P01106); assay: ATG_Myc_CIS: Attagene CIS-FACTORIAL HepG2 Assay for human Myelocytomatosis (Myc) Proto-Oncogene Transcription Factor (AID 2282990); conditions: HepG2, Attagene cis-reporter transcription factor activity; actives raise or lower the signal
Summary of the method: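 Cells of the HepG2 human liver line bear multiple cis-driven reporter transcription units. Reporter mRNA after 24 h exposure is reverse-transcribed, amplified, labelled and resolved by capillary electrophoresis, with gain- or loss-of-signal fitting relative to DMSO.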

[4] = ATG_NF_kB_CIS: Attagene CIS-FACTORIAL HepG2 Assay for human Nuclear Factor Kappa B (NF-kB) (AID 2282991); conditions: HepG2 Attagene cis-factorial NF-kB reporter mRNA; actives raise or lower the signal
Summary of the method: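 Transient MRTU transfection of human HepG2 liver cells → 24 h chemical exposure → total RNA, oligo(dT) RT → PCR, 6-FAM primer extension, HpaI digest 2 h 37 C → CE fragment analysis. Bidirectional fitting, DMSO negative control.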

[5] = ATG_NRF2_ARE_CIS: Attagene CIS-FACTORIAL HepG2 Assay for human Nuclear Factor Erythroid 2 Related Factor 2 (NFR2) response to Antioxidant Response Elements (ARE) (AID 2282992); conditions: HepG2 Attagene ARE/NRF2 reporter, transcription factor activity; actives raise or lower the signal;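 on AC50: reporter mRNA level measured by RT-PCR and capillary electrophoresis fluorescence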
Summary of the method: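 Transient MRTU transfection of HepG2; 24 h compound exposure; TriZol RNA, RT with oligo(dT), PCR, 6-FAM primer extension, HpaI cut, CE. Bidirectional fit vs DMSO.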

[6] = ATG_Oct_MLP_CIS: Attagene CIS-FACTORIAL HepG2 Assay for human Octamer-Binding Transcription Factor (Oct) (AID 2282993); conditions: HepG2 Attagene cis-factorial Oct reporter, mRNA; actives raise or lower the signal
Summary of the method: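 Multiplexed cis-reporter assay in human liver HepG2 cells, 24 h incubation. Reporter RNA amplified and labelled, then resolved by capillary electrophoresis; DMSO serves as negative control and baseline.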

[7] = target: Cellular tumor antigen p53 (Homo sapiens) (UniProt P04637); assay: ATG_p53_CIS: Attagene CIS-FACTORIAL HepG2 Assay for human p53 Transcription Factor (AID 2282994); conditions: HepG2 p53 cis-element reporter, Attagene mRNA; actives raise or lower the signal
Summary of the method: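 HepG2, transient MRTU transfection (cis promoter elements, endogenous TFs); 24 h dosing; RNA isolation, RT-PCR, 6-FAM primer extension, HpaI digest, CE fluorescence; bidirectional fit vs DMSO.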

[8] = BSK_3C_TissueFactor: BioMAP Diversity Plus: 3C Assay for Tissue Factor Biomarker Activity (AID 2282997); conditions: BioMAP 3C HUVEC, tissue factor biomarker readout; actives raise or lower the signal
Summary of the method: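 Primary human umbilical vein endothelial cells in the 3C system were exposed to test chemical for 24 h, then Tissue Factor measured by ELISA. Activity was fitted bidirectionally against DMSO as negative control and baseline.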

[9] = BSK_3C_uPAR: BioMAP Diversity Plus: 3C Assay for Urokinase-type plasminogen activator receptor (uPAR) Biomarker Activity (AID 2282998); conditions: BioMAP 3C HUVEC, uPAR biomarker ELISA; actives raise or lower the signal
Summary of the method: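 Dose primary human umbilical vein endothelial cells, incubate 24 h, measure cell-surface uPAR by ELISA, then fit the signal in both directions against the DMSO negative control.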

[10] = BSK_3C_VCAM1: BioMAP Diversity Plus: 3C Assay for Vascular cell adhesion molecule 1 (VCAM1) Biomarker Activity (AID 2282999); conditions: BioMAP 3C HUVEC, VCAM1 ELISA, cytokine-stimulated; actives raise or lower the signal
Summary of the method: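 Endothelial cells from human umbilical vein are treated with test chemical. At 24 h, VCAM-1 is measured by ELISA, and responses in either direction are fitted relative to DMSO.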

[11] = target: human Peroxisome Proliferator-activated Receptor delta (PPARd), PPARD (gene 5467) (UniProt Q03181); assay: ATG_PPARd_TRANS: Attagene TRANS-FACTORIAL HepG2 Assay for human Peroxisome Proliferator-activated Receptor delta (PPARd) (AID 2283002; active means hit-call score of the fitted dose curve at least 0.9, where 1 is the maximum)
Summary of the method: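 Cell-based TRANS reporter: HepG2, transient MRTU transfection, 24 h exposure. Readout = reporter mRNA (RT-PCR/CE, 6-FAM). Gain-of-signal fit vs DMSO control.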

[12] = read-out: Intercellular Adhesion Molecule 1 (ICAM1), ICAM1 (gene 3383); assay: BSK_3C_ICAM1: BioMAP Diversity Plus: 3C Assay for Intercellular Adhesion Molecule 1 (ICAM1) Biomarker Activity (AID 2283003); conditions: primary human endothelial cells (HUVEC); actives raise or lower the signal
Summary of the method: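 Primary human umbilical vein endothelial cells in the BioMAP 3C system were exposed to chemicals for 24 h, then ICAM-1 was quantified by ELISA. Activity was fitted bidirectionally against the DMSO negative control baseline.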

[13] = BSK_3C_Proliferation: Cell Proliferation Assessment in the BioMAP Diversity Plus: 3C Assay (AID 2283006); conditions: primary human endothelial cells (HUVEC);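 on AC50: potency may reflect either rise or fall in cell number versus DMSO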
Summary of the method: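 Human umbilical vein endothelial cells were grown sub-confluent and exposed to chemical for 48 h, then fixed with 10% TCA and stained with 0.1% sulforhodamine B; absorbance at 560 nm gave relative cell number, fitted bidirectionally against DMSO baseline.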

[14] = target: Peroxisome proliferator-activated receptor gamma (Homo sapiens) (UniProt P37231); assay: ATG_PPARg_TRANS: Attagene TRANS-FACTORIAL HepG2 Assay for human Peroxisome Proliferator-activated Receptor-gamma (PPARg) (AID 2283007; active means hit-call score of the fitted dose curve at least 0.9, where 1 is the maximum)
Summary of the method: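 Transient transfection of HepG2 with GAL4-UAS-driven reporter units; chemical dosing 24 h; total RNA → oligo(dT) RT → PCR with reporter primers → 6-FAM primer extension → HpaI digest 2 h 37 C → capillary electrophoresis. Positive direction vs DMSO.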

[15] = target: Nuclear receptor subfamily 1 group I member 2 (Homo sapiens) (UniProt O75469); assay: ATG_PXR_TRANS: Attagene TRANS-FACTORIAL HepG2 Assay for human Pregnane X Receptor (PXR) (AID 2283008; active means hit-call score of the fitted dose curve at least 0.9, where 1 is the maximum)
Summary of the method: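 Read-out is fluorescence of labelled reporter cDNA fragments separated by capillary electrophoresis after RT-PCR and HpaI digestion. Source: HepG2 cells carrying PXR-GAL4/UAS reporter constructs, treated 24 h; activity fitted upward relative to DMSO.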

[16] = BSK_4H_Eotaxin3: BioMAP Diversity Plus: 4H Assay for Eotaxin 3 Biomarker Activity (AID 2283000); conditions: primary human endothelial cells (HUVEC); actives raise or lower the signal
Summary of the method: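 HUVEC, 24 h post-dose, ELISA for Eotaxin-3/CCL26. Gain or loss of signal fitted bidirectionally vs DMSO baseline.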

[17] = target: human Peroxisome Proliferator-activated Receptor alpha (PPARa), PPARA (gene 5465) (UniProt Q07869); assay: ATG_PPARa_TRANS: Attagene TRANS-FACTORIAL HepG2 Assay for human Peroxisome Proliferator-activated Receptor alpha (PPARa) (AID 2283001; active means hit-call score of the fitted dose curve at least 0.9, where 1 is the maximum)
Summary of the method: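 Reporter transcripts from GAL4-UAS units in transfected HepG2 were quantified 24 h after dosing. Detection used reverse transcription, PCR, fluorescent primer extension and capillary electrophoresis, with DMSO as baseline.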

[18] = target: human Retinoic Acid Receptor beta (RARb), RARB (gene 5915) (UniProt P10826); assay: ATG_RARb_TRANS: Attagene TRANS-FACTORIAL HepG2 Assay for human Retinoic Acid Receptor beta (AID 2283004; active means hit-call score of the fitted dose curve at least 0.9, where 1 is the maximum)
Summary of the method: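 HepG2 cells transiently transfected with multiplexed GAL4-UAS reporter units expressing chimeric NR–Gal4 fusions; 24 h compound exposure. Reporter mRNA quantified by RT-PCR, 6-FAM labelling, HpaI digestion and capillary electrophoresis; gain-of-signal fitted against DMSO baseline.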

[19] = target: Retinoic acid receptor alpha (Homo sapiens) (UniProt P10276); assay: ATG_RARa_TRANS: Attagene TRANS-FACTORIAL HepG2 Assay for human Retinoic Acid Receptor alpha (RARa) (AID 2283005; active means hit-call score of the fitted dose curve at least 0.9, where 1 is the maximum)
Summary of the method: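 Reporter transcripts, measured by RT-PCR with fluorescent labeling and capillary electrophoresis after 24 h dosing, reflect activity of an exogenous human RARa–GAL4 fusion in transiently transfected HepG2. Fitted for increase relative to DMSO.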

[20] = target: human Retinoic Acid Receptor gamma (RARg), RARG (gene 5916) (UniProt P13631); assay: ATG_RARg_TRANS: Attagene TRANS-FACTORIAL HepG2 Assay for human Retinoic Acid Receptor gamma (RARg) (AID 2283009; active means hit-call score of the fitted dose curve at least 0.9, where 1 is the maximum)
Summary of the method: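 HepG2 cells transiently transfected with multiplexed reporter units expressing chimeric RARg-GAL4 and GAL4-UAS-driven reporters; 24 h compound exposure. Reporter mRNA quantified by RT-PCR with fluorescent labelling and capillary electrophoresis; gain-of-signal fitted relative to DMSO baseline.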

Measured: AC50

Sequence of human Peroxisome Proliferator-activated Receptor delta (PPARd), PPARD (gene 5467) (Q03181 whole entry, looked up): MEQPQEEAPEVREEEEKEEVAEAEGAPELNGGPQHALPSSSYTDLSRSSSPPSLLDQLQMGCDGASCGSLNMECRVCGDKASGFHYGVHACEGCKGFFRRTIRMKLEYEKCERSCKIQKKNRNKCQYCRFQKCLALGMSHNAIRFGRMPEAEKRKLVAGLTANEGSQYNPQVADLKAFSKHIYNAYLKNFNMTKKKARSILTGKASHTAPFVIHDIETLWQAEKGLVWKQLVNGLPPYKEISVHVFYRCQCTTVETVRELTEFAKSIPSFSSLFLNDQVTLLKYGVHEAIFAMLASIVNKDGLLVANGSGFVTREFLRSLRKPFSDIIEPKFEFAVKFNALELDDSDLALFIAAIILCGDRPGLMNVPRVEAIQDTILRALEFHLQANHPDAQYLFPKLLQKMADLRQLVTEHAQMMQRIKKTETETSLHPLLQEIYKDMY
Sequence of human Retinoic Acid Receptor gamma (RARg), RARG (gene 5916) (P13631 whole entry, looked up, the tested form may be a part): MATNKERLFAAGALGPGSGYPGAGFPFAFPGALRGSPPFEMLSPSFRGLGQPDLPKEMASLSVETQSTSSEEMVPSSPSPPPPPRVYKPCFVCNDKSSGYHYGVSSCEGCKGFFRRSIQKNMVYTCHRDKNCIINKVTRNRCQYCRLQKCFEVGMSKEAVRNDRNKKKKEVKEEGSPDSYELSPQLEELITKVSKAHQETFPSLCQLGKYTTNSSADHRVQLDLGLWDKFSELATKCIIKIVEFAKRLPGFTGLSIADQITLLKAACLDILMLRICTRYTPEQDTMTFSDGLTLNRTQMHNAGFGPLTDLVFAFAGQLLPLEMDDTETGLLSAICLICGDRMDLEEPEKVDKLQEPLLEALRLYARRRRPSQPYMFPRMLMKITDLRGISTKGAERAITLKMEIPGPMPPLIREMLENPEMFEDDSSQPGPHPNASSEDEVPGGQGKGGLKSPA
Sequence of human Retinoic Acid Receptor beta (RARb), RARB (gene 5915) (P10826 whole entry, looked up, the tested form may be a part): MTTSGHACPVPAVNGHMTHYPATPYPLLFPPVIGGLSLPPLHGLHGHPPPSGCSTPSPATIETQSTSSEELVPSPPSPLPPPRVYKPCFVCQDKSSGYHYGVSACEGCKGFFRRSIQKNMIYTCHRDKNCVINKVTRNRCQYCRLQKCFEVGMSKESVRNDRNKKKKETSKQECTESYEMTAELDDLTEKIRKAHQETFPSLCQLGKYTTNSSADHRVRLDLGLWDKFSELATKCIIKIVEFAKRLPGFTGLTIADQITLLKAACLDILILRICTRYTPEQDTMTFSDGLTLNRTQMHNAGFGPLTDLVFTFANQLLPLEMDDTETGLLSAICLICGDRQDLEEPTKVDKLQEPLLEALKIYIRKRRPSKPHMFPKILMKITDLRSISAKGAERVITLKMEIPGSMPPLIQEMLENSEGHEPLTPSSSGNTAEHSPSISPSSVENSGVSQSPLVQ
Sequence of Myc proto-oncogene protein (Homo sapiens) (P01106 whole entry, looked up): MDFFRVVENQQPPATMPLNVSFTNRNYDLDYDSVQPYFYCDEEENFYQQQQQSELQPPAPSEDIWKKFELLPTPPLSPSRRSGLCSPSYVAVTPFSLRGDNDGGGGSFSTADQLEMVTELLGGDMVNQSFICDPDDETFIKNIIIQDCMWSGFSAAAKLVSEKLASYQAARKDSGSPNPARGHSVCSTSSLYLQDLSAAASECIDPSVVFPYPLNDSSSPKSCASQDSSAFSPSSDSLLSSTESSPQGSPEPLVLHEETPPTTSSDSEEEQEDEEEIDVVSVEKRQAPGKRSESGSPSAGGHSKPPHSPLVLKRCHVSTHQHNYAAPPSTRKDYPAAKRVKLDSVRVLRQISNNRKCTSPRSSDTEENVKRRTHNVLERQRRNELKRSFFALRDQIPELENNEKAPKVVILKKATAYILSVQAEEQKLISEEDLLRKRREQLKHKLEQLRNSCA
Sequence of Nuclear respiratory factor 1 (Homo sapiens) (Q16656 whole entry, looked up): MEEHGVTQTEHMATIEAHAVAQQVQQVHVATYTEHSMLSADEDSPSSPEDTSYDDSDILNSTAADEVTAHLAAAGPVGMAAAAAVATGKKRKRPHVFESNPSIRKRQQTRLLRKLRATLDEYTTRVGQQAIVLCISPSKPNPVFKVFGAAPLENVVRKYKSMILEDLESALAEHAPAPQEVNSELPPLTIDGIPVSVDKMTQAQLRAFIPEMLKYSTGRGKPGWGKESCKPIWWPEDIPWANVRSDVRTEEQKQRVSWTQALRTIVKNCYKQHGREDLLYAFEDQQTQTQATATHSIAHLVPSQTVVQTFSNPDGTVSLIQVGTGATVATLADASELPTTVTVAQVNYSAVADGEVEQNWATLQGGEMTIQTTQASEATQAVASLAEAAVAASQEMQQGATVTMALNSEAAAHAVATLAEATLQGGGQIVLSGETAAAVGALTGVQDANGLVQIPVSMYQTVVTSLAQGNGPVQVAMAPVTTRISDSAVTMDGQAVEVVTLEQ
Sequence of Nuclear receptor subfamily 1 group I member 2 (Homo sapiens) (O75469 whole entry, looked up, the tested form may be a part): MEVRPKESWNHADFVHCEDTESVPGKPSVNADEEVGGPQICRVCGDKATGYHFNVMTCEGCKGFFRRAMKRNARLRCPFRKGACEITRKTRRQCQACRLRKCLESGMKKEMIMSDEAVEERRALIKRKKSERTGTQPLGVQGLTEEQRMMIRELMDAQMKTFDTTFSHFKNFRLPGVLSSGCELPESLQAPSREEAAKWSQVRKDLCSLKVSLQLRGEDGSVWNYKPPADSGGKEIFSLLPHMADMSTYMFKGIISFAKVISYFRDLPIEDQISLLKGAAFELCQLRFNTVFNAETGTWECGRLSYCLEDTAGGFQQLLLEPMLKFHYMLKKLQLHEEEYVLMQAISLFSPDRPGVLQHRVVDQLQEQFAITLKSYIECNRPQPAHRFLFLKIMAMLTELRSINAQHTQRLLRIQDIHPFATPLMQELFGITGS
Sequence of human Peroxisome Proliferator-activated Receptor alpha (PPARa), PPARA (gene 5465) (Q07869 whole entry, looked up, the tested form may be a part): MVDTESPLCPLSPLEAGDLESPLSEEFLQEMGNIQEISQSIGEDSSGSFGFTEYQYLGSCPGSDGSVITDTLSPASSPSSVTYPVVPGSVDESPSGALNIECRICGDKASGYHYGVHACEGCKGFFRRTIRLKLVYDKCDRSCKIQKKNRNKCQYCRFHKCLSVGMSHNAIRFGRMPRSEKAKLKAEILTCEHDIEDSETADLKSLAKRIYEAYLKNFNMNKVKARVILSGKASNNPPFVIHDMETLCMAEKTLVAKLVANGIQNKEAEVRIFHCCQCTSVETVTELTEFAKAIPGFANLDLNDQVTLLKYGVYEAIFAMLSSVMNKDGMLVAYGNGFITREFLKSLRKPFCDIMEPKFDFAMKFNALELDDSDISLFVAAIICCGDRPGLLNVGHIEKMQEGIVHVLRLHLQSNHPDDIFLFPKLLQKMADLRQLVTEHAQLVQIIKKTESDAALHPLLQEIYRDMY
Sequence of Retinoic acid receptor alpha (Homo sapiens) (P10276 whole entry, looked up, the tested form may be a part): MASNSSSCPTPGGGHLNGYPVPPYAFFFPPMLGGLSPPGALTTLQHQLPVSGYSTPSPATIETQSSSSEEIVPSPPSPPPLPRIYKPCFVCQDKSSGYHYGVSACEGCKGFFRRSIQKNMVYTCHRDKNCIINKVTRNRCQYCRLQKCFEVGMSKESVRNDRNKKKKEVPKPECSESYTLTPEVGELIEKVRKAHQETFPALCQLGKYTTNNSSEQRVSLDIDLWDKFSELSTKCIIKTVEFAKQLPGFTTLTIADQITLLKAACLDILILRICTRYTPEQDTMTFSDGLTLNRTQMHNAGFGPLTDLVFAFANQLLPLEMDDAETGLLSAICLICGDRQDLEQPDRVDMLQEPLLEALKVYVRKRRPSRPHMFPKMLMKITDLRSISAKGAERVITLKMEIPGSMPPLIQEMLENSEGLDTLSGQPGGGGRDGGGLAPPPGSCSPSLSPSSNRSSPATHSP
Sequence of Cellular tumor antigen p53 (Homo sapiens) (P04637 whole entry, looked up): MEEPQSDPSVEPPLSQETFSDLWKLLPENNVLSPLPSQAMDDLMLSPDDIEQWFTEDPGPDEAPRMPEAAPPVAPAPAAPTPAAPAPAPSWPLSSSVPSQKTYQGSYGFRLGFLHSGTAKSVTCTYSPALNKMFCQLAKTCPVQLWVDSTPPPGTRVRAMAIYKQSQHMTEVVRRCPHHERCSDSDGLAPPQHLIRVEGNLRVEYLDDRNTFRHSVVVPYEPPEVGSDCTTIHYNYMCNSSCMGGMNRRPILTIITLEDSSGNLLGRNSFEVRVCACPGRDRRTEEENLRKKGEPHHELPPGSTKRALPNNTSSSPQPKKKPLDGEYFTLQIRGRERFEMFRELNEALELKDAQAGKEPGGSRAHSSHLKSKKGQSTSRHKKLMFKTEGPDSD
Sequence of Peroxisome proliferator-activated receptor gamma (Homo sapiens) (P37231 whole entry, looked up, the tested form may be a part): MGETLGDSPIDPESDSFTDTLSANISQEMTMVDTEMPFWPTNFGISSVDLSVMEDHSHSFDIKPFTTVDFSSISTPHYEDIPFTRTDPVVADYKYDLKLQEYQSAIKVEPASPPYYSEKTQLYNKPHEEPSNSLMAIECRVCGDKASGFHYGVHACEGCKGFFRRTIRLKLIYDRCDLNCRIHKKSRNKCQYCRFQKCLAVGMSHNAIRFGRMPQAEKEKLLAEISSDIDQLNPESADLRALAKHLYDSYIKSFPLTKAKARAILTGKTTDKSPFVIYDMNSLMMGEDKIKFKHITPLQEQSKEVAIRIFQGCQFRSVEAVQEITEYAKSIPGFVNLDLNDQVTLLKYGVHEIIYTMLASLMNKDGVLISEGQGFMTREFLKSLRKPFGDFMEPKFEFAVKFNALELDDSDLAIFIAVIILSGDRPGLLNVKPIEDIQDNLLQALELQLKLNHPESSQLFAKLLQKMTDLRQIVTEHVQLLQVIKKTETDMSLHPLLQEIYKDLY

O=c1ssc(Cl)c1Cl
inactive: [2] | [7] | [11] | [15]
active: [1] 33.4 µM | [3] 33.4 µM | [4] 45 µM | [5] 1.08 µM | [6] 51.6 µM | [8] 5.68 µM | [9] 6.09 µM | [10] 5.62 µM | [12] 11.3 µM | [13] 1.45 µM | [14] 33.4 µM

CCN(CC)c1ccccc1
not listed: [11] | [14] | [16] | [17] | [18] | [19] | [20]
inactive: all other assays above

O=C(O)C(F)(F)OC(F)(F)C(F)(F)OC(F)(F)C(=O)O
not listed: [5] | [14] | [17] | [18] | [19] | [20]
inactive: all other assays above

NNC(N)=S
inactive: [1] | [2] | [3] | [4] | [5] | [6] | [11] | [14]

COP(N)(=S)OC
not listed: [7] | [11] | [14] | [17] | [18] | [19] | [20]
inactive: all other assays above

c1cc2c3c(cccc3c1)CC2
not listed: [11] | [16]
inactive: all other assays above

CCN(CC)C1CCCCC1
inactive: [1] | [2] | [3] | [4] | [5] | [6] | [7] | [11] | [14] | [15] | [20]

CCOP(=S)(OCC)SCSc1ccc(Cl)cc1
active: [5] 29.6 µM | [8] 0.0123 µM | [9] 0.397 µM | [16] 7.22 µM | [13] 11.8 µM | [15] 5.52 µM
not listed: [7] | [17] | [18] | [19] | [20]
inactive: all other assays above

ClC(Cl)=C(c1ccc(Cl)cc1)c1ccccc1Cl
inactive: [1] | [3] | [4] | [7] | [17] | [11] | [14]
active: [2] 181 µM | [5] 35.3 µM | [6] 100 µM | [8] 20 µM | [9] 10.5 µM | [10] 10.7 µM | [16] 6 µM | [12] 28.7 µM | [13] 11.7 µM | [15] 2.27 µM

O=P(Oc1ccccc1)(Oc1ccccc1)Oc1ccccc1
active: [6] 25.2 µM | [8] 27.3 µM | [9] 32.2 µM | [10] 27.6 µM | [16] 33.8 µM | [13] 24.9 µM | [14] 5.5 µM | [15] 0.693 µM
inactive: [1] | [2] | [3] | [4] | [7] | [11] | [12]

COP(=O)(O)OC
active: [9] 0.062 µM | [15] 27.2 µM
not listed: [7] | [17] | [18]
inactive: all other assays above

O=C(O)C(F)(F)C(F)(F)C(=O)O
not listed: [4]
inactive: all other assays above

CCOP(=S)(NC(C)C)Oc1ccccc1C(=O)OC(C)C (stereo unspecified)
active: [14] 8.99 µM | [15] 0.599 µM
not listed: [4] | [16] | [17] | [18] | [19] | [20]
inactive: all other assays above

Cn1[nH]nnc1=S
inactive: [1] | [2] | [3] | [5] | [6] | [7] | [18] | [19] | [15]

NC(=O)C(F)(F)C(F)(F)F
not listed: [5] | [7] | [20]
inactive: all other assays above

O=[N+]([O-])c1ccccc1
not listed: [4] | [7] | [11] | [14] | [17] | [18] | [20]
inactive: all other assays above

CCCCOCC1CO1 (stereo unspecified)
inactive: [1] | [2] | [3] | [5] | [6] | [7] | [17] | [11] | [14] | [15]

CCCCN(CCCC)N=O
not listed: [4] | [11] | [14] | [16] | [18] | [19] | [20]
inactive: all other assays above
